Test results as given in PubChem BioAssay AID485364 (National Center for Advancing Translational Sciences (NCATS), 2010).
Among all 360,000 compounds or so, about 11,000 (3.1%) were called active. Not shown: some 4% with an inconclusive outcome. The full list was thinned out, with actives kept by preference. Values without a mark were called inactive. The call rests on the fitted dose curve; in most records, active means well fitted inhibition curve with a large enough effect; inconclusive means small, poorly fitted or top-dose-only effect; inactive means no such curve, though single readings can be large or run the other way.

Target: Schistosoma mansoni thioredoxin glutathione reductase (TGR) (UniProt Q962Y6)
Test: qHTS Assay for the Inhibitors of Schistosoma Mansoni Peroxiredoxins; further: nearly all actives have a fitted effect of over 60% in size
Settings: purified TGR, DTNB reduction, TNB absorbance 405 nm; series mostly up to 114 µM; activity change, negative = inhibition: at the top concentration
Outline: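 TGR 20 nM + NADPH 100 uM (dispensed conc.), cpd preinc 15 min RT; start with NADPH (500 uM addition) then DTNB (15 mM addition). Kinetic TNB absorbance, 405 nm filter. Four-parameter Hill fit across titration.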
On the % scale 0 is the no-effect control and ±100 the full control effect; potency means the concentration at half of the fitted maximal effect.

Compound | activity change, negative = inhibition [%] | Potency
Cc1ccccc1C(=O)N(Cc1ccc(N(C)C)cc1)CC1CCCO1 (stereo not drawn) | -4.37 | –
O=C(c1ccc(Cl)s1)N(Cc1nnc(-c2ccccc2Cl)o1)C1CC1 | -7.47 | –
CCCN(CCC)CCCNC(=O)Cn1cc2c(n1)-c1c(oc(C(=O)N3CCCC3)c1C)CC2 | -2.8 | –
C=CCN1C=C2C(=O)C(C)(OC(=O)CCc3ccccc3)C(=O)C=C2C=C1c1ccc(C#N)cc1 (stereo not drawn) | -25.6 | –
Cc1ccc(Cl)cc1NC(=O)/C(C#N)=C\c1cn(Cc2ccc(F)cc2)c2ccccc12 | -1.54 | –
O=C(NCc1ccco1)c1nc2ncccn2n1 | 0.0944 | –
CC(=O)N(CN1C(=O)C2CC=CCC2C1=O)c1cccc(Cl)c1 (stereo not drawn) | -19.7 | –
Cc1ccc(C(=O)C(=S)N2CCOCC2)cc1 | -13.4 | –
COc1ccccc1NC(=O)c1c(Br)cnn1C | 10.4 | –
Cc1ccc(C2Nc3cccc4cccc(c34)N2)cc1 | – | 17.8 µM (active)
CCC(=O)N1c2ccccc2CC1C(=O)N1CCN(c2ccccc2)CC1 (stereo not drawn) | -1.62 | –
CCCCC(CC)CNC(=O)C(=O)C1C(=O)Nc2ccccc21 (stereo not drawn) | 1.5 | –
COc1ccc(CCNC(=O)c2cnc3sc(N4CCCCCC4)nn3c2=O)cc1OC | 0.303 | –
COc1ccc(-c2nc3ccccc3o2)cc1NC(=O)c1cc([N+](=O)[O-])ccc1N1CCOCC1 | 3.13 | –
CC(CCO)Nc1nc2c([nH]1)c(=O)n(C)c(=O)n2C (stereo not drawn) | -6.03 | –
CN1CCN(C2(CNC(=O)COc3ccc(C(C)(C)C)cc3)CCCCC2)CC1 | -2.57 | –
CCOc1ccc(-n2c(SCC(N)=O)nnc2-c2ccco2)cc1 | -34 | –
COC(=O)c1ccccc1NC(=O)c1ccc(COc2ccccc2Cl)o1 | 4.06 | –
COc1ccccc1CNC(=O)Cn1nc(C)c2nn(-c3ccc(Cl)cc3)c(C)c2c1=O | 4.8 | –
COc1ccc(CCNC(=O)CCCn2c(=O)c3ccccc3n(Cc3ccc(F)cc3Cl)c2=O)cc1OC | 1.2 | –
CCN(Cc1ccccc1)C(=O)c1cn(-c2cccc(OC)c2)c(=O)c2ccccc12 | -14.9 | –
O=C(CCc1cn(Cc2ccc(F)cc2)c2ccccc12)NC1CCCCC1 | 2.87 | –
Cc1cccc(N2CCN(c3ccc(C(=O)O)cc3NC(=O)c3ccccc3F)CC2C)c1 (stereo not drawn) | -9.71 | –
COc1ccc(C2NC(=O)c3ccccc3N2)cc1 (stereo not drawn) | 10.4 | –
COc1ccc(NC(=O)CSc2nnc(-c3nnn(-c4ccc(F)cc4)c3C)o2)cc1 | 0.551 | –
CC(C)c1nc(CNC(=O)CC2C(=O)NCCN2Cc2ccoc2)cs1 (stereo not drawn) | – | 35.5 µM (active)

Compound | activity change, negative = inhibition [%] | Potency
COCCN1C(=O)C(=O)/C(=C(/O)c2ccc(S(=O)(=O)N3CCOCC3)cc2)C1c1ccc(O)c(OC)c1 (stereo not drawn) | -15.2 | –
CCOc1ccc(S(=O)(=O)N(CC(=O)NCCSCc2ccc(C)cc2)c2ccccc2)cc1 | – | inactive
Cc1ccc(-c2nn(-c3ccccc3)cc2/C=C2\SC(=S)N(CCCCCC(=O)O)C2=O)o1 | – | 12.6 µM (active)
COc1ccccc1CCNC(=O)C(=O)NCCC1CCCCN1S(=O)(=O)c1cccs1 (stereo not drawn) | -13.6 | –
CCOc1ccc(CC(=O)NCCc2csc3nc(-c4ccccc4F)nn23)cc1 | -10.2 | –
O=C(NCC1COc2ccccc2O1)C1(c2ccccc2)CCCC1 (stereo not drawn) | 37 | –
O=S(=O)(c1ccccc1)c1nc(-c2ccc(Cl)cc2Cl)oc1N1CCCCC1 | -2.81 | –
O=C(CSCc1cccs1)N1CCCC1 | -0.5 | –
COc1ccc(-c2nc(CS(=O)(=O)CC(=O)NCc3cccc(Br)c3)c(C)o2)cc1 | -14.1 | –
Cc1ccc(NC(=O)c2oc3ccccc3c2NC(=O)Cc2cccs2)cc1 | -1.38 | –
O=C(NCCCO)C(=O)Nc1c2c(nn1-c1ccccc1)CSC2 | -19.7 | –
COc1ccc(/C=C(\C#N)c2c[nH]c3ccccc23)cc1 | – | 14.1 µM (active)
CC1CCCN(C(=O)c2cc(-c3ccco3)nc3ccccc23)C1 (stereo not drawn) | – | 31.6 µM (active)
CC1CCN(c2nc3ccc(C(=O)N4CCN(c5ccccc5)CC4)cc3s2)CC1 | 2.12 | –
O=C(NC(=S)Nc1ccc(S(=O)(=O)Nc2ncccn2)cc1)c1cccc(Br)c1 | – | 20 µM (active)
CCN(CC)CCN1C(=O)C(=O)/C(=C(/O)c2ccc(OC)c(OC)c2)C1c1ccccn1 (stereo not drawn) | 11.8 | –
COc1ccc(C(=O)CSc2c(C(C)C)cnc3c2c(=O)n(C)c(=O)n3C)cc1 | -11.9 | –
Cc1ccc(C)c(Nc2nnc(-c3ccc(C)c(S(=O)(=O)N4CCCCC4)c3)c3ccccc23)c1 | 4.43 | –
CCOC(=O)c1ccc(NC(=O)c2c(NCc3cccs3)sc3c2CCCC3)cc1 | -32.3 | –
COc1ccc(C2(Nc3cccc(F)c3)C(=O)c3ccccc3C2=O)cc1 | 9.65 | –
O=C(OCC#CCSc1nnc(-c2ccncc2)o1)c1sc2ccccc2c1Cl | -26.9 | –
COc1cccc(N=C2SC(C(=O)Nc3cccc(Cl)c3)CC(=O)N2C)c1 (stereo not drawn) | -12.8 | –
COc1ccc2c(Cl)c(C(=O)NCc3ccco3)sc2c1 | -22.5 | –
Clc1cc(-c2ccc(/C=N/n3cnnc3)o2)ccc1Br | -8.48 | –
Cc1ccc(CN2CCN(Cc3cn(C)nc3-c3ccccc3)CC2CCO)o1 (stereo not drawn) | -32.4 | –
Cc1ccc(S(=O)(=O)N2CCCc3cc(NS(=O)(=O)c4cc(C)ccc4C)ccc32)cc1 | – | inactive

Compound | activity change, negative = inhibition [%] | Potency
COc1ccccc1C(CNC(=O)c1cccc(S(=O)(=O)Nc2ccc(F)cc2)c1)N(C)C (stereo not drawn) | -7.49 | –
O=C(NN1C(=O)C2C3C=CC(O3)C2C1=O)c1ccccc1 (stereo not drawn) | – | 20 µM (active)
CNC(=O)C1CCN(S(=O)(=O)c2c(C)noc2/C=C/c2cccc(C)c2)CC1 | -13.8 | –
Cc1cccc(N(CC(=O)N2CCOCC2)S(C)(=O)=O)c1 | 4.96 | –
O=C(CSc1ccc(-c2ccco2)nn1)Nc1cccc(F)c1 | – | 10 µM (active)
COc1cccc(CSc2nc3nc(C)cc(C)n3n2)c1 | 5.94 | –
CCC(=O)Nc1cccc(-c2nc3cc(C)ccc3o2)c1 | 11 | –
CNC(=O)CN1C(=O)c2cccnc2Sc2ccccc21 | -4.14 | –
C#CCOCCOCCOCCNc1nc(N2CCN(C(=O)[C@H](CCC(=O)O)n3cc(C(N)CO)nn3)CC2)nc(N2CCN(C(=O)[C@H](Cc3ccc(O)cc3)n3cc(C(N)[C@H](C)CC)nn3)CC2)n1 (stereo partly drawn) | – | 35.5 µM (active)
CCOc1ccccc1NC(=O)Cn1nnc(C(=O)Nc2ccc(C)c(C)c2)c1N | -7.69 | –
CCc1ccc(S(=O)(=O)Nc2cc3c(cc2N2CCCCC2)n(C)c(=O)c(=O)n3C)cc1 | – | 50.1 µM (active)
COc1ccc(-c2cc(C(=O)Nc3sc4c(c3C(N)=O)CCCC4)no2)cc1 | -10 | –
COc1ccc(Cn2ccn(Cc3cccc(OC)c3)c(=O)c2=O)cc1 | -8.54 | –
O=C(NC(=S)NC1CCSC1=O)c1ccccc1F (stereo not drawn) | 2.76 | –
O=C1N[C@@H](Cc2ccccc2)C(=O)N2[C@H]1C[C@]1(Br)c3ccccc3N(S(=O)(=O)c3ccccc3)[C@H]21 | – | 22.4 µM (active)
Cc1oc(-c2ccccc2F)nc1CN1CCC(C(=O)NCCc2ccc(Cl)cc2)CC1 | -0.147 | –
O=C(CCCOc1ccccc1)NCc1ccco1 | 8.7 | –
COc1ccccc1N1CCN(C(CNC(=O)C(=O)NCc2ccc(C)cc2)c2cccnc2)CC1 (stereo not drawn) | -3.19 | –
CN(C)S(=O)(=O)c1ccc(C(=O)N(Cc2cccnc2)c2nc3c(F)cc(F)cc3s2)cc1 | 0.57 | –
CCN1CC(CN(C)Cc2nc(-c3ccc(Cl)cc3)no2)CC1=O (stereo not drawn) | -4.79 | –
Cc1ccc(-n2ncc3c(=O)n(Cc4cccc(C(F)(F)F)c4)cnc32)cc1C | -1.38 | –
Cc1c(C(=O)O)cccc1-n1c(C)cc(/C=C2\C(=O)NC(=O)N(c3ccc4c(c3)OCO4)C2=O)c1C | – | 14.1 µM (active)
COc1ccc(-n2c(SC)nc(O)cc2=O)cc1 | -1.27 | –
COc1cccc(N2C(=O)CC(N3CCN(S(=O)(=O)c4ccccc4)CC3)C2=O)c1 (stereo not drawn) | – | 39.8 µM (active)
Cc1ccc(NC(=O)C2CCN(S(=O)(=O)c3cc(-c4noc(C)n4)ccc3C)CC2)c(C)c1 | 12.2 | –
COC(=O)c1cccc(N(C(=O)c2ccco2)C(C(=O)NC2CCCC2)c2ccco2)c1 (stereo not drawn) | – | 44.7 µM (active)

Compound | activity change, negative = inhibition [%] | Potency
Cc1cccc(NC(=O)CSc2ncc(-c3ccccc3)[nH]2)c1C | 7.09 | –
O=C(Nc1ccc2oc(-c3ccc(O)c(Br)c3)nc2c1)c1cc2ccccc2o1 | -0.0022 | –
Cc1ccc(NC(=O)c2cc(-c3ccc(C)o3)nc3ccccc23)nc1 | – | 11.2 µM (active)
COc1cccc(-n2cc(C(=O)NCc3cccc(Cl)c3)c3ccccc3c2=O)c1 | -13.4 | –
O=C(Nc1ccc(F)cc1)C1CCN(C(=O)c2ccc([N+](=O)[O-])cc2)CC1 | 3.63 | –
Cc1cccc(Oc2c([N+](=O)[O-])c(=O)n(C)c3ccccc23)c1 | – | 3.98 µM (active)
CCOC(=O)Cn1c(=O)n(-c2ccccc2OC)c2nc(-c3cccc(F)c3)nc(C(N)=O)c21 | 0.122 | –
Cc1ccc(Cn2c(CCCNC(=O)C3CCCCC3)nc3ccccc32)cc1 | -13.8 | –
COc1cc(CN(C(=O)c2ccccc2Br)c2ccccn2)cc(OC)c1OC | -0.508 | –
CCN1CCN(C(c2ccc(C)cc2)c2c(O)cc(C)n(Cc3ccco3)c2=O)CC1 (stereo not drawn) | – | 4.47 µM (active)
C=CCNC(=O)/C(=C\c1cccc([N+](=O)[O-])c1)NC(=O)c1ccccc1 | -3.16 | –
COc1cccc(-n2ccn(CC(=O)NCc3ccc(C)cc3)c(=O)c2=O)c1 | 3.55 | –
O=S(=O)(NCCS(=O)(=O)N1CCN(c2ccccc2)CC1)c1ccc(Cl)cc1 | -1.31 | –
CC(=O)N1CCc2cc(S(=O)(=O)NC(Cc3ccccc3)C(=O)NCc3ccc(C)cc3)ccc21 (stereo not drawn) | 0.332 | –
O=C(Nc1ccc(N2CCCC2=O)cc1)c1cncc(Br)c1 | -7.27 | –
Cc1ccc(Cl)cc1NC(=O)Cc1ccc(-n2c(C)nc3cccnc32)cc1 | -13.5 | –
COc1ccc(-c2noc(-c3ccc(N4CCN(c5ccccc5)CC4)c([N+](=O)[O-])c3)n2)cc1OC | -19 | –
CNc1ccc(-c2nc(-c3ccco3)no2)cc1[N+](=O)[O-] | 11.9 | –
CCOC(=O)c1c(NC(=O)/C=C/c2ccco2)sc(C)c1C | – | 35.5 µM (active)
COc1ccccc1CNC(=O)c1ccc(CS(=O)c2ccccc2Cl)o1 (stereo not drawn) | -24.7 | –
O=C(Cn1c(=O)n(-c2ccc(F)cc2)c(=O)c2sc3ccccc3c21)NC1CCCC1 | 0.259 | –
CCc1ccc(CNC(=O)c2cc3c(=O)n(CC)c4ccccc4c3s2)cc1 | 8.1 | –
CCCCN(CC(=O)Nc1cccc(S(=O)(=O)N2CCCC2)c1)Cc1nc2ccccc2c(=O)[nH]1 | – | 22.4 µM (active)
COc1ccccc1NC(=O)CCN1CCN(c2ccc(Cl)cc2)CC1 | -16.8 | –
COc1ccc(CCNCc2c(C(=O)O)c(C)n(Cc3cccc(C)c3)c2C)cc1OC | -2.69 | –
